Results: PubChem BioAssay AID1159580 (chemical genetic matrix, 2015)
“And” between values parts separate entries of the source, which are not always exact repeats. Identical values can stand only once. In all, about 5,500 compounds went through this assay and about 2,000 (36%) were called active. Roughly 18% stayed inconclusive and do not appear here. No stated cut-off is given here; in the data, active means normalized growth mostly below about 0.91 (no sharp cut-off); inconclusive means no clear call, values can overlap the other calls; inactive means mostly above about 0.92. The list shows a part of the results.

Experiment: chemical genetic growth profiling, strain panel (AID 1159580);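 further: tested at 20 µM; growth read once vehicle control cultures reached saturation at 30 °C; 1 = growth at the plate median or of vehicle wells; lower values mean less growth of the strain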
Conditions: S. cerevisiae deletion strains, growth OD

Measured: normalized growth

N#CC(O[C@@H]1O[C@H](CO[C@@H]2O[C@H](CO)[C@@H](O)[C@H](O)[C@H]2O)[C@@H](O)[C@H](O)[C@H]1O)c1ccccc1 (some centres not stated)
inactive: locus YAL013W, strain DEP1, hits give low values 1 | locus YAL021C, strain ccr4, hits give low values 0.965 | locus YAL026C, strain drs2, hits give low values 0.99 | locus YAL030W, strain snc1, hits give low values 0.986 | locus YBL061C, strain skt5, hits give low values 0.97 | locus YBR009C, strain hhf1, hits give low values 0.987 | locus YBR021W, strain FUR4, hits give low values 0.986 | locus YBR023C, strain chs3, hits give low values 0.979 | locus YBR171W, strain sec66, hits give low values 0.975 | locus YBR229C, strain ROT2, hits give low values 0.993 | locus YBR231C, strain swc5, hits give low values 0.981 | locus YBR279W, strain paf1, hits give low values 0.981 | locus YCL011C, strain gbp2, hits give low values 0.986 | locus YCL016C, strain dcc1, hits give low values 0.983 | locus YCL029C, strain bik1, hits give low values 1 | locus YCL061C, strain MRC1, hits give low values 0.99 | locus YCL069W, strain vba3, hits give low values 0.988 | locus YCR088W, strain abp1, hits give low values 0.975 | locus YDL005C, strain med2, hits give low values 0.967 | locus YDL035C, strain GPR1, hits give low values 1.01 | locus YDL040C, strain nat1, hits give low values 0.976 | locus YDL074C, strain BRE1, hits give low values 1.01 | locus YDL101C, strain DUN1, hits give low values 1 | locus YDL185W, strain tfp1, hits give low values 0.975 | locus YDL192W, strain arf1, hits give low values 0.998 | locus YDR001C, strain nth1, hits give low values 0.988 | locus YDR069C, strain doa4, hits give low values 0.975 | locus YDR101C, strain arx1, hits give low values 0.995 | locus YDR137W, strain rgp1, hits give low values 1.01 | locus YDR150W, strain NUM1, hits give low values 1.01 | locus YDR159W, strain sac3, hits give low values 0.961 | locus YDR162C, strain NBP2, hits give low values 1.04 | locus YDR195W, strain ref2 0.945 | locus YDR297W, strain sur2, hits give low values 0.992 | locus YDR318W, strain mcm21, hits give low values 1 | locus YDR334W, strain swr1, hits give low values 0.984 | locus YDR335W, strain msn5, hits give low values 0.988 | locus YDR388W, hits give low values 0.991 | locus YDR392W, strain spt3, hits give low values 0.974 | locus YDR502C, strain sam2, hits give low values 1.02 | locus YEL003W, strain gim4, hits give low values 0.99 | locus YEL037C, strain rad23, hits give low values 0.982 | locus YEL061C, strain CIN8 (second series), hits give low values 0.991 | locus YEL061C, strain CIN8, hits give low values 1 | locus YER015W, strain faa2, hits give low values 0.987 | locus YER016W, strain bim1, hits give low values 0.977 | locus YER110C, hits give low values 0.996 | locus YER111C, strain swi4, hits give low values 0.982 | locus YER155C, strain BEM2 (second series), hits give low values 0.966 | locus YER155C, strain BEM2, hits give low values 0.992 | locus YER167W, strain BCK2, hits give low values 1 | locus YFR010W, strain ubp6, hits give low values 0.977 | locus YGL078C, strain dbp3, hits give low values 0.989 | locus YGL086W, strain mad1, hits give low values 0.995 | locus YGL167C, strain pmr1, hits give low values 0.98 | locus YGL173C, strain kem1, hits give low values 0.963 | locus YGL227W, strain vid30, hits give low values 0.97 | locus YGL240W, strain doc1, hits give low values 0.971 | locus YGL248W, strain PDE1, hits give low values 1.05 | locus YGL253W, strain hxk2, hits give low values 0.985 | locus YGR135W, strain pre9, hits give low values 0.985 | locus YGR252W, strain gcn5, hits give low values 0.987 | locus YHR013C, strain ard1, hits give low values 0.964 | locus YHR027C, strain rpn1, hits give low values 0.98 | locus YHR030C, strain SLT2, hits give low values 1 and 0.975 | locus YHR079C, strain IRE1 (second series), hits give low values 0.99 | locus YHR079C, strain IRE1, hits give low values 0.971 | locus YHR094C, strain hxt1, hits give low values 0.978 | locus YHR129C, strain ARP1, hits give low values 1 | locus YHR142W, strain chs7, hits give low values 0.983 | locus YHR200W, strain rpn10, hits give low values 1 | locus YIL066C, strain RNR3, hits give low values 1.03 | locus YIL073C, strain SPO22, hits give low values 1.02 | locus YIL125W, strain kgd1, hits give low values 0.996 | locus YIR030C, strain dcg1, hits give low values 0.992 | locus YJL092W, strain hpr5, hits give low values 0.987 | locus YJL095W, strain BCK1 (second series), hits give low values 0.971 | locus YJL095W, strain BCK1, hits give low values 1.06 and 1.01 | locus YJL115W, strain asf1, hits give low values 0.977 | locus YJL129C, strain trk1, hits give low values 0.967 | locus YJL134W, strain LCB3, hits give low values 0.993 | locus YJL154C, strain vps35, hits give low values 0.979 | locus YJL164C, strain tpk1, hits give low values 0.98 | locus YJL166W, strain qcr8, hits give low values 0.982 | locus YJL168C, strain set2, hits give low values 0.993 | locus YJL187C, strain SWE1 (second series), hits give low values 1.02 | locus YJL187C, strain SWE1, hits give low values 0.994
